# In PubChem BioAssay AID1321 (The Scripps Research Institute Molecular Screening Center, 2008):
# In all, about 220,000 compounds went through this assay and about 2,600 (1.2%) were called active. This is one part of a sample in which actives are shown more often than they occur. A number with no mark means an inactive call.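 Rule for the calls: active = activation above the mean of all tested compounds plus 3 SD, set per screening run (cut at about 8.8% in these data); inactive = the rest.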
# Biological target: Wee1-like protein kinase (Homo sapiens) (UniProt P30291)
# Assay: compounds stabilizing Wee1-luciferase fusion – cell-based, HeLa, Wee1K328M-luciferase, luminescence, primary screen (AID 1321);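 note: cells exposed to compound for 20 h before luminescence read; 0% = DMSO alone and 100% = MG132 at 30 µM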
# Settings: HeLa Luc-Wee1K328M stability, at 5 µM, stronger effect = higher value
row,SMILES,activation
1,NC(=O)Nc1cccc(C(F)(F)F)c1,0.59%
2,CCCCC(=O)N/N=C/c1c(O)n(-c2ccccc2)c(=O)[nH]c1=O,-2.55%
3,O=C(N/N=C/c1c(O)n(Cc2ccccc2)c(=O)[nH]c1=O)c1ccccc1,16.4% (active)
4,CN(C)CC1CCCCC1=O (stereo not given),-1.81%
5,O=c1[nH]c(=O)n(Cc2ccccc2)c(O)c1/C=N/Nc1c(F)c(F)c(F)c(F)c1F,-0.63%
